# Assay results published in article PMC9838217, “Structure of SALL4 zinc finger domain reveals link between AT-rich DNA binding and Okihiro syndrome”.
# Changes are numbered by the printed parent chain.
# What was measured:
# [1] = biological target: T1, SALL4 ZFC4 R900W (HT-SELEX) (Mus musculus, UniProt Q8BX22 870-940, R900W); assay: HT-SELEX; high values mean tight binding; conditions: protein: recombinant; vector His6-GST; dsDNA, one strand shown
# T1 sequence: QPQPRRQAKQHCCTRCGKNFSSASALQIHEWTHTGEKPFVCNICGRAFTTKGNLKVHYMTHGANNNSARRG
# Method in brief: (§1)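 Binding signal is expressed as fold change in each canonical k-mer's read fraction over the initial random library. To obtain it, 1 µg of purified recombinant mouse SALL4 zinc finger cluster 4 (residues 870–940) was incubated for 10 min at room temperature with library DNA (1.5 µg first cycle, 200 ng later cycles) in 100 µl of 10 mM Tris–HCl pH 7.5, 50 mM NaCl, poly(dI-dC) and DTT. Ni2+ bead-captured complexes went through washing, PCR amplification and reselection for up to 6 cycles, in triplicate, before MiSeq sequencing and scanning for 6-mers.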
# [2] = biological target: T2, SALL4 ZFC4 G921D (HT-SELEX) (Mus musculus, UniProt Q8BX22 870-940, G921D); assay: HT-SELEX; high values mean tight binding; conditions: protein: recombinant; vector His6-GST; dsDNA, one strand shown
# T2 sequence: T1 sequence with W31R, G52D
# Method in brief: as §1
Sequence,binding signal [1] [fold-change vs cycle 0],binding signal [2] [fold-change vs cycle 0]
AGCCCC,0.191 ± 0.0184,0.329 ± 0.0672
CGTCCC,0.238 ± 0.0171,0.351 ± 0.0721
AGGCCT,0.384 ± 0.0275,0.516 ± 0.0785
CAGGCG,0.129 ± 0.00318,0.24 ± 0.0647
CCACGC,0.141 ± 0.0119,0.248 ± 0.0561
CCGCCC,0.0662 ± 0.0114,0.164 ± 0.0742
GAGCGC,0.088 ± 0.00871,0.196 ± 0.0698
CCGGAG,0.255 ± 0.0305,0.352 ± 0.0596
CTGGCA,0.281 ± 0.0156,0.413 ± 0.0619
GCCCGC,0.0368 ± 0.00404,0.115 ± 0.0587
GGCAAC,0.322 ± 0.0219,0.438 ± 0.0577
CACGCC,0.137 ± 0.0218,0.251 ± 0.0597
CCCGGG,0.132 ± 0.0102,0.234 ± 0.0711
GCCGGC,0.0318 ± 0.0022,0.112 ± 0.0697
CAGCGA,0.275 ± 0.0083,0.404 ± 0.0764
ACGCGG,0.111 ± 0.0165,0.205 ± 0.0613
CGGGCC,0.0506 ± 0.00629,0.15 ± 0.0772
CACCCG,0.244 ± 0.0244,0.342 ± 0.0506
CGCGCC,0.0255 ± 0.00279,0.0934 ± 0.0574
AGGCGG,0.136 ± 0.00959,0.264 ± 0.0731
ACGTGC,0.314 ± 0.00898,0.439 ± 0.0607
AACCGC,0.258 ± 0.0187,0.396 ± 0.0835
AGCGCG,0.0579 ± 0.00565,0.159 ± 0.0595

Sequence,binding signal [1] [fold-change vs cycle 0],binding signal [2] [fold-change vs cycle 0]
AAGCCG,0.241 ± 0.0209,0.357 ± 0.0555
GCCGAA,0.189 ± 0.0081,0.319 ± 0.0704
TGCGCA,0.136 ± 0.00666,0.263 ± 0.0848
CCCCAG,0.289 ± 0.0372,0.38 ± 0.0427
GCGAGC,0.103 ± 0.00798,0.229 ± 0.0707
GGGCGA,0.127 ± 0.00943,0.251 ± 0.0728
CGGGTC,0.212 ± 0.0149,0.342 ± 0.0694
CCGCAA,0.234 ± 0.0164,0.347 ± 0.0535
CGACGC,0.0904 ± 0.00963,0.193 ± 0.0701
GCGCAA,0.123 ± 0.00425,0.249 ± 0.0828
CGCCCG,0.0459 ± 0.011,0.128 ± 0.0586
ACGCAC,0.27 ± 0.0299,0.404 ± 0.0719
GCCCCC,0.107 ± 0.0111,0.213 ± 0.0572
CGACCG,0.146 ± 0.0139,0.263 ± 0.0799
CGCACC,0.132 ± 0.00899,0.24 ± 0.0749
AGAGCG,0.324 ± 0.0123,0.489 ± 0.067
GTGTTA,1.37 ± 0.0667,1.31 ± 0.0659
AGGCCC,0.169 ± 0.00192,0.296 ± 0.0789
CGGTCC,0.209 ± 0.0179,0.324 ± 0.081
CCCCGG,0.118 ± 0.0064,0.224 ± 0.0627
GCGGTA,0.271 ± 0.0135,0.391 ± 0.0556
CCAGGG,0.305 ± 0.0286,0.408 ± 0.0718
GCGCGA,0.0544 ± 0.00435,0.152 ± 0.0576

Sequence,binding signal [1] [fold-change vs cycle 0],binding signal [2] [fold-change vs cycle 0]
CGCTCC,0.165 ± 0.00419,0.29 ± 0.0821
CGGCAA,0.19 ± 0.00924,0.324 ± 0.0774
AGTGCG,0.276 ± 0.0168,0.407 ± 0.068
CCCTGC,0.219 ± 0.0265,0.323 ± 0.0875
ACGACG,0.31 ± 0.0104,0.425 ± 0.0391
CCCCGA,0.246 ± 0.0185,0.358 ± 0.0831
ACCGCC,0.117 ± 0.0115,0.235 ± 0.0718
CCGCAC,0.118 ± 0.0077,0.22 ± 0.0597
GGGCAA,0.299 ± 0.00241,0.434 ± 0.0775
AAGGCG,0.265 ± 0.014,0.425 ± 0.0847
CGATGC,0.312 ± 0.0118,0.454 ± 0.0801
TCGGCA,0.208 ± 0.0109,0.351 ± 0.0637
CATGGC,0.357 ± 0.0224,0.495 ± 0.0505
AACGCG,0.226 ± 0.0175,0.329 ± 0.0589
CGCTGA,0.291 ± 0.0233,0.403 ± 0.0818
CTGCCA,0.304 ± 0.0171,0.451 ± 0.0863
CAGGCC,0.16 ± 0.0134,0.277 ± 0.0643
CACCGG,0.216 ± 0.0195,0.331 ± 0.0683
CACCGC,0.132 ± 0.00669,0.239 ± 0.0797
CATCGC,0.317 ± 0.0166,0.45 ± 0.0668
CGCTAC,0.3 ± 0.026,0.426 ± 0.0556
GCCGTA,0.228 ± 0.00567,0.345 ± 0.066
TCCGCA,0.269 ± 0.0199,0.408 ± 0.0556

Sequence,binding signal [1] [fold-change vs cycle 0],binding signal [2] [fold-change vs cycle 0]
CCGAGG,0.251 ± 0.0139,0.375 ± 0.0741
GCCGCA,0.0591 ± 0.00535,0.149 ± 0.0608
AGAGGC,0.355 ± 0.0197,0.484 ± 0.0611
GGCACC,0.163 ± 0.0146,0.28 ± 0.0664
CGCCCA,0.107 ± 0.00392,0.227 ± 0.0707
CGCCCC,0.0728 ± 0.00775,0.173 ± 0.0648
ACGAAT,1.26 ± 0.0589,1.24 ± 0.0791
GTGCGA,0.265 ± 0.00784,0.4 ± 0.0639
GCAAGC,0.302 ± 0.00778,0.429 ± 0.0449
CCTCGC,0.171 ± 0.0115,0.295 ± 0.0773
GCGAGA,0.334 ± 0.0226,0.472 ± 0.0669
CCGTCG,0.147 ± 0.00952,0.245 ± 0.0616
GCATTA,1.09 ± 0.0461,1.15 ± 0.019
GGCGCC,0.0274 ± 0.00854,0.102 ± 0.0477
AGCACG,0.337 ± 0.0173,0.468 ± 0.0696
ACGGCA,0.221 ± 0.00749,0.353 ± 0.0815
AGTGGC,0.299 ± 0.0198,0.455 ± 0.0604
AGCAGC,0.286 ± 0.013,0.426 ± 0.0467
GCCAAC,0.279 ± 0.0168,0.415 ± 0.0905
ATCGGC,0.223 ± 0.00552,0.362 ± 0.0707
CCGGGC,0.0594 ± 0.00905,0.152 ± 0.0608
CCCGTC,0.236 ± 0.0162,0.34 ± 0.0606
GCGCTA,0.156 ± 0.0119,0.291 ± 0.093

Sequence,binding signal [1] [fold-change vs cycle 0],binding signal [2] [fold-change vs cycle 0]
ACGCCG,0.0708 ± 0.0067,0.183 ± 0.0752
CCAGGC,0.174 ± 0.0159,0.302 ± 0.0679
CCACCC,0.298 ± 0.0277,0.395 ± 0.0676
GTCGGA,0.35 ± 0.00494,0.501 ± 0.0597
GGTGCA,0.359 ± 0.0169,0.479 ± 0.0732
GGCTCA,0.336 ± 0.00359,0.477 ± 0.0634
CGGGGA,0.231 ± 0.0209,0.347 ± 0.093
AAGCGG,0.29 ± 0.026,0.396 ± 0.0731
GACCGC,0.124 ± 0.0133,0.245 ± 0.0713
GCGGAA,0.245 ± 0.0256,0.373 ± 0.0585
AGCCGG,0.121 ± 0.00957,0.244 ± 0.0663
CACAGC,0.324 ± 0.0122,0.442 ± 0.0707
GCGCGC,0.0165 ± 0.00409,0.0747 ± 0.0529
CGTGCA,0.286 ± 0.00377,0.417 ± 0.0517
CGCGCG,0.0217 ± 0.00502,0.0939 ± 0.0507
GAAGTA,1.6 ± 0.0945,1.43 ± 0.121
CCGAGC,0.158 ± 0.00799,0.273 ± 0.0808
CCTGCG,0.145 ± 0.0224,0.246 ± 0.0829
CGCGAA,0.201 ± 0.0239,0.315 ± 0.0749
ATGATG,1.51 ± 0.0621,1.43 ± 0.0931
CCGCTA,0.299 ± 0.0278,0.434 ± 0.0518
TCGCCA,0.213 ± 0.00577,0.371 ± 0.0688
